Most compounds without a hit are left out; they make up all but 1.6% or so of the library.
gsp agonist = agonists of gsp mutant (McCune-Albright syndrome) | gsp mutant cells, cAMP HTRF, 30 min | Potency, µM (titrated, usually from 76.9 µM), inactives show at the top dose activation (cAMP increase), actives largely listed as activators | 340,000 compounds, 0.13% hits | AID 624287; active means well fitted activation curve with a large enough effect; inconclusive means small, poorly fitted or top-dose-only effect, or another doubt; inactive means no such curve, though single readings can be large or run the other way; cell line not stated here;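 further: phosphodiesterase inhibitor Ro 20-1724 added with compounds to block cAMP breakdown; nearly all actives have a fitted effect of over 60% in size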
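Cells in DMEM/10% FBS with G418 were pretreated with compounds in DMSO plus […] (300 uM stock) for 30 min at 37C. cAMP was measured by HTRF (cAMP-d2 plus anti-cAMP antibody-K) after 30 min at room temperature.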
FUS suppressor = FUS proteinopathy suppression in yeast; 390,000 compounds, 0.24% hits; Potency, µM (doses to about 76.6 µM), hits mostly activators; S. cerevisiae FUS-expressing, growth rescue, OD600, 24 h;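 further: plate controls were DMSO vehicle for no effect and reference control for full effect; nearly all actives have a fitted effect of over 55% in size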
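Steps: raffinose overnight preculture; dilution to OD 0.005 in 2% galactose minimal medium; compound addition (concentration series); 24hr at 30C, 99% humidity; absorbance read at 600 nm.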
Mito fusion yeast = mitochondrial division inhibition or fusion activation; S. cerevisiae fusion-defective mutant growth rescue, CellTiterGlo 48 h; 320,000 compounds, 0.23% hits; Potency, µM (series often up to 46.1 µM), for the others: at the top dose growth rescue (activation), actives largely listed as activators; AID 485298; further: % of control where 0% means no effect; nearly all actives have a fitted effect of over 45% in size
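Yeast fusion mutant, YPEG (non-fermentable carbon), compound, 48 h at 37C non-permissive; CellTiterGlo added, 10 min RT, luminescence read. Rescued growth = division inhibition.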
12-LOX inh = ALOX12 (human) lipoxygenase inhibition; P18054; purified 12hLO, xylenol orange hydroperoxide absorbance; Potency, µM (highest dose often 108 µM), for inactives: top-dose activity change, negative = inhibition, actives largely listed as inhibitors; 580,000 compounds, 1.1% hits; further: on the % scale 0 is the no-effect control and ±100 the full control effect
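Purified human 12hLO at 150 nM in 25 mM Hepes, 0.01% Triton X-100, pH 7.0, preincubated 15 min at room temperature with compound. Reaction started with 40 uM arachidonic acid, 30 min at room temperature. Hydroperoxide measured by Fe-xylenol orange, 573/405 nm absorbance ratio.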
gsp antag = antagonizes gsp, the McCune-Albright syndrome mutation; gsp-mutant cells, cAMP HTRF, 30 min; 340,000 compounds, 0.4% hits; AID 624288; Potency, µM (series often up to 76.9 µM), inactives show top-dose activity change, negative = inhibition, hits mostly inhibitors; calls by dose curve; cell line not stated here;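 further: intracellular cAMP measured with PDE inhibitor Ro 20-1724 present during compound exposure; on the % scale 0 is the no-effect control and ±100 the full control effect; nearly all actives have a fitted effect of over 65% in size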
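Cells in G418 medium, seeded 16-24 h, 37C; buffer exchange to DPBS + 1 mM CaCl2, 0.5 mM MgCl2, 0.05% BSA; cpds in DMSO + […] (300 uM stock), 30 min 37C; HTRF cAMP detection.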
The depositor's hits bear a star; i = inactive; ? = inconclusive; / = no result given; [ ] = another dose, or the depositor's remark. Unless noted, the call rests on the fitted dose curve; in most records, active means well fitted curve in the direction sought with a large enough effect; inconclusive means small, poorly fitted or top-dose-only effect, or another doubt; inactive means no such curve, though single readings can be large; an effect the other way counts as inactive or inconclusive. Potency means the concentration at half of the fitted maximal effect.

SMILES	gsp agonist	FUS suppressor	Mito fusion yeast	12-LOX inh	gsp antag
Cc1ccc(S(=O)(=O)N2CCC(C(=O)OC(C)C(=O)N3CCCC3)CC2)cc1 (configuration not stated)	/	/	/	33.5%	/
COc1cccc(C2OCC(C)(C)n3c(-c4ccccc4)c4c(=O)n(C)c(=O)n(C)c4c32)c1O (configuration not stated)	/	/	/	11.2µM*	/
CCN(c1ccccc1)S(=O)(=O)c1ccc(N2CCN(c3ccc(O)cc3)CC2)nc1	3.5%[15.4 µM]	?	/	20µM*	?
COc1ccc(/C=N/NC(N)=S)cc1OC(=O)c1cccc2ccccc12	-2.9%	i	-0.1%	15.8µM*	-9.6%
Cc1ccc(Nc2nc(-c3ccc(C)cc3)c(CC(=O)O)s2)cc1	-33.4%	i	1.7%	39.8µM*	?
O=C(NC(=S)NCc1ccccc1)c1ccccc1	3.7%	i	1.2%	39.8µM*	3.7%
O=C(NCCc1ccccc1)c1nc2c(nnn2Cc2ccccc2Cl)c(=O)[nH]1	14.1%	i	8.7%	-0.3%	39.8µM*
O=C(O)c1ccccc1SCc1cn2cc(Br)ccc2n1	10µM*	i	3.5%	-3.8%	26.1%
Cn1c(=O)cc(SCC(=O)NCc2ccc(F)cc2)c2ccc(Cl)cc21	/	i	/	-16.7%	/
O=C(COC(=O)Cc1c[nH]c2ccccc12)Nc1cc(S(=O)(=O)N2CCOCC2)ccc1Cl	3.9%	35.5µM*	/	181.8%	-29.6%
CCOC(=O)Nc1nc(-c2ccc(F)cc2F)cs1	-21.8%	/	22.2%	-22.6%	-2.4%
CCN(CC)CCN(C(=O)c1ccc2c(c1)OCCO2)c1nc2c(Cl)cccc2s1	-34.8%	i	-3.6%	35.5µM*	6.6%
CC(=O)c1ccccc1NC(=O)COC(=O)c1c(C)nn(-c2ccccc2)c1C	-5.7%	i	8.2%	24.4%	?
Cc1ccccc1NC(=O)CCc1c[nH]c2ccccc12	/	/	/	94.3%	/
CCOCc1cc(CN2CCN(c3ccccc3OC)CC2)c(O)c2ncccc12	/	i	/	?	/
COc1ccc(S(=O)(=O)Nc2cccc3c2O[C@H](CN(C)S(=O)(=O)c2ccc(F)cc2)[C@H](C)CN([C@H](C)CO)C3=O)cc1	12.9%	?	/	-2.0%	-8.5%
CC(C)c1ccc(CN2C(=O)C(n3ccc4ccccc43)c3cc(Cl)ccc32)cc1 (configuration not stated)	/	/	/	10µM*	/
COc1cc2c(c(OC)c1OC)-c1c(cc3c(c1OC)OCO3)CC(C)C(C)C2 (configuration not stated)	/	/	/	12.9%	/
CCOc1ccc(-c2nc(=S)[nH][nH]2)cc1	?	i	8.9%	25.1µM*	-3.8%[15.4 µM]
CC1(C)CC(NC(=O)C2CCN(S(=O)(=O)c3ccc(C(C)(C)C)cc3)CC2)CC(C)(C)N1	/	/	/	-1.8%	/
COc1ccccc1Cc1c(-c2ccco2)nc2ccc(Br)cn12	/	i	/	17.8µM*	/
Cc1cc(C)c(Nc2cc(S(=O)(=O)O)c(N)c3c2C(=O)c2ccccc2C3=O)c(C)c1	-16.3%	/	-12.1%	?	28.2µM*
CCOC(=O)C(=O)NCc1ccc(/C=C2/N=C(C)C(C(=O)OCC)=C2O)o1	-4.0%[15.4 µM]	i	0.0%	-25.8%	-16.5%
Fc1ccc(CNC(=S)NCc2ccc(Cl)c(Cl)c2)cc1	/	/	/	31.6µM*	/
O=C(Nc1c(-c2ccc3c(c2)OCO3)[nH][nH]c1=O)c1ccccc1	/	i	/	28.2µM*	/
SMILES	gsp agonist	FUS suppressor	Mito fusion yeast	12-LOX inh	gsp antag
CN(C)CCCN=c1cc(-c2ccccc2)oc2ccc(Cl)cc12	?	i	-3.8%	35.5µM*	6.9%
Cc1ccc(/C(=N/Nc2nc3ccccc3s2)C2=C(O)c3ccccc3C2=O)cc1	-2.9%[15.4 µM]	i	-5.4%	3.55µM*	-14.8%
COc1ccc(-c2ccnc3nc(N4CCN(c5ccccc5)CC4)nn23)cc1	2.5%	i	12.6µM*	-26.3%	-1.2%
COc1ccc(S(=O)(=O)N(C)C[C@H]2Oc3ccc(NC(=O)Cc4ccccc4)cc3C(=O)N([C@H](C)CO)C[C@@H]2C)cc1	-32.4%	28.2µM*	/	-0.3%	-9.5%
Cc1ccc(-n2ncc(C(=O)NCc3cccs3)c2C2CCN(C(=O)OC(C)(C)C)CC2)cc1C	/	20µM*	/	0.0%	/
Cc1nc2ccc(C(=O)NCCC3CCCC3)cc2nc1C	/	/	/	2.3%	/
O=C(CCCOc1ccc(Cl)cc1Cl)OCC(=O)c1ccccc1	/	/	/	-18.1%	/
